Mtb UGM inh – M. tuberculosis UGM enzyme inhibitors, primary screen, biochemical, fluorescence polarization, single point; purified UGM, fluorescence polarization probe displacement; inhibition, % at 10 µM; 320,000 compounds, 0.06% hits; in the data active = inhibition above about 10%, passing the limit was not always enough
Target sequence (P9WIQ1 whole entry, looked up): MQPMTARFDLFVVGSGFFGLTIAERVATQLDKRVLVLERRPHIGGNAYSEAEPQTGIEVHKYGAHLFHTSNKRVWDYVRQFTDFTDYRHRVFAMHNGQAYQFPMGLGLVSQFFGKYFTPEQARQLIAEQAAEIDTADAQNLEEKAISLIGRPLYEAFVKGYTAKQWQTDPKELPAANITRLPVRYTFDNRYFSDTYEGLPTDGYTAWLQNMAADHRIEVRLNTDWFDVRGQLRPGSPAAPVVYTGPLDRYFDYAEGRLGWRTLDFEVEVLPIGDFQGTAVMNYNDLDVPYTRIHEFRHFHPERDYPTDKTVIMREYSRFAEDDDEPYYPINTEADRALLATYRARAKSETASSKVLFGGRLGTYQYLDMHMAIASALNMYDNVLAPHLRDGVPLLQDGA
RecA splice inh – Mtb RecA intein splicing inhibitors, primary screen, biochemical, fluorescence, HTS; inhibition, % (no concentration beside the values); Protein RecA (Mycobacterium tuberculosis (strain ATCC 25618 / H37Rv)), P9WHJ3; cell-free RecA intein splicing; 290,000 compounds, 0.75% hits; in the data active = inhibition above about 30%
GDH-TPI inh – GDH-TPI coupling enzyme inhibitors, primary screen, artefact control for M. tuberculosis FBA inhibitor project, biochemical, absorbance, full deck; GDH-TPI coupled enzyme counterscreen, NADH absorbance; inhibition, % at 4.8 µM; 360,000 compounds, 1.2% hits; AID 588335, 2011; in the data active = inhibition above about 30%
BH1578 lux ind – inducers of Vibrio cholerae quorum light production without autoinducers, primary screen, BH1578 luxS cqsA deficient, single point. 350,000 compounds, 0.16% hits. V. cholerae BH1578 lux reporter, luminescence, 6 h. AID 588436, 2011. activation, % at 18.7 µM; in the data active = activation mostly above about 9.7%, no sharp cut-off
Rv3671c inh – Rv3671c serine protease inhibitors, primary screen, biochemical, fluorescence polarization, M. tuberculosis H37Rv. inhibition, % at 5.96 µM. 320,000 compounds, 0.048% hits. AID 2606, 2010; in the data active = inhibition above about 38%;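 note: extracellular domain of Rv3671c used as enzyme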
Mtb FBA inh – Mtb FBA enzyme inhibitors, primary screen, biochemical, fluorescence, strain H37Rv; Fructose-bisphosphate aldolase (Mycobacterium tuberculosis (strain ATCC 25618 / H37Rv)), …; 360,000 compounds, 2.3% hits; inhibition, % at 1 µM; purified M. tuberculosis FBA, fluorescence read-out; in the data active = inhibition above about 27%
GFP chromophore – counter-screen: blocks GFP chromophore formation, dose response, counter-screen, biochemical, fluorescence, homogeneous; shares compounds with RecA splice inh; cell-free GFP chromophore formation; EC50, µM; 2,100 compounds, 83% hits; AID 434968, 2010; call rule not given here
Large screens that a line does not name were inactive (follow-up assays come after a bar, where shown). An excerpt weighted towards active compounds, which were near 4.1% of everything screened.

Cc1ccccc1NC(=O)COC(=O)[C@@H]1CCCN1C(=O)c1cccs1	none (no result: RecA splice inh)
O=C1C(c2c(O)[nH]c3ccccc23)=Nc2ccccc21	none
FC(F)(F)Oc1ccc(C2NCc3ccccc3-n3cccc32)cc1 (configuration not stated)	none
COc1ccccc1CNC(=O)C1CCC(=O)N1C(C)C (configuration not stated)	none
COc1ccccc1-c1cn[nH]c(=S)n1	RecA splice inh 35 | GFP chromophore inactive
O=C(NC1CCCC1)C(c1ccc(F)cc1)N(Cc1ccc(Cl)cc1)C(=O)CCl (configuration not stated)	RecA splice inh 59 | GFP chromophore 7
CC(C)c1nnc(NC(=O)c2nc(S(=O)(=O)Cc3ccccc3F)ncc2Cl)s1	RecA splice inh 83 (no result: GDH-TPI inh, BH1578 lux ind, Mtb FBA inh) | GFP chromophore 14
CCN(CC)c1ccc(/C=C2\C(=O)N(c3nnc(C)c(=O)[nH]3)N=C2C)cc1	RecA splice inh 81 | GFP chromophore 9.5
COc1cc(/C=N/N(c2ccccc2)c2ccccc2)ccc1O	none
Cc1cccc(NC2=C(NC(=O)c3ccccc3)C(=O)c3ccccc3C2=O)c1	RecA splice inh 72 | GFP chromophore 6.5
CP(=O)(Nc1cc(Cl)ccc1Cl)c1nc2c(s1)CCCC2 (configuration not stated)	none
CC1=NN(c2ccc(C)cc2C)C(=O)C1C(c1ccccc1)C1C(=O)N(c2ccc(C)cc2C)N=C1C (configuration not stated)	RecA splice inh 89.7 | GFP chromophore 1.14
COCc1cccc(-c2csc(C(NC(C)=O)c3ccccc3)n2)c1 (configuration not stated)	none (no result: Mtb UGM inh, RecA splice inh, Rv3671c inh)
COc1ccc(CNC(=O)Nc2nc(C(N)CCc3ccccc3)cs2)cc1 (configuration not stated)	none (no result: Mtb UGM inh, RecA splice inh, Rv3671c inh)
N#Cc1ccc(Oc2nc(C#N)cc(-c3ccccc3)n2)cc1	none
O=C(N/N=C1\C/C(=N\NC(=O)c2ccncc2)c2ccccc21)c1ccncc1	RecA splice inh 95 | GFP chromophore 1.2
Cc1ccc(C)c(NC(=O)CSc2n[nH]c(-c3ccccn3)n2)c1	RecA splice inh 51 | GFP chromophore inactive
Cc1ccccc1SCc1noc(C(=O)NCC2CCCO2)c1C(=O)O (configuration not stated)	none
CCOC(=O)c1c(N)n(-c2ccc(N)cc2)c2nc3ccccc3nc12	none
O=[N+]([O-])c1c(Nc2ccc(O)cc2)cc(Cl)c2nonc12	RecA splice inh 95 | GFP chromophore 1
C[C@H](CO)N1C[C@H](C)[C@H](CN(C)C(=O)c2ccc3ccn(C)c3c2)OCc2cnnn2CCCC1=O	none (no result: Mtb UGM inh, RecA splice inh, Rv3671c inh)
C=CCN1[C@H](COCc2ccccc2)C=CS1(=O)=O	none (no result: Mtb UGM inh, RecA splice inh, GDH-TPI inh, BH1578 lux ind, Rv3671c inh)
Nc1ccc(O)c2ccccc12	RecA splice inh 88 (no result: GDH-TPI inh, BH1578 lux ind, Mtb FBA inh) | GFP chromophore 11
O=C(Nc1ccc2cn[nH]c2c1)c1c(Cl)cccc1Cl	none
Oc1cccc(C=Nc2cccc3ccccc23)c1O	RecA splice inh 31 | GFP chromophore 15
Fc1ccc(Nc2nc(Oc3ccccc3F)nc(N3CCCC3)n2)cc1	none | GFP chromophore 11.8
CCCCn1c(N)c(N(CC(C)C)C(=O)CC(NC(=O)c2ccccc2Cl)c2ccccc2)c(=O)[nH]c1=O (configuration not stated)	none (no result: Mtb UGM inh, RecA splice inh, Rv3671c inh)
O=C(CC1SC(N2CCOCC2)=NC1=O)Nc1ccc(Cl)cc1 (configuration not stated)	none (no result: Mtb UGM inh, RecA splice inh, Rv3671c inh)
CCc1ccc(NC(=O)C(=O)N/N=C(\C)CC(=O)Nc2ccccn2)cc1	RecA splice inh 36 | GFP chromophore inactive
CCOC(=O)CSCCOc1ccc(C=C2C(=O)NC(=O)NC2=O)cc1OC	RecA splice inh 73.4 | GFP chromophore inactive
Cn1ncnc2c(=O)n(C)c(=O)nc1-2	RecA splice inh 97 | GFP chromophore 0.09
COc1ccc(C(=O)/C=C/c2cccc(OCc3ccccc3)c2)cc1CSCC(=O)O	none
O=C(c1ccc(NS(=O)(=O)c2ccc(F)cc2)cc1)N1CCOCC1	none

High-throughput results deposited in PubChem by several laboratories.
